Experimental findings from PubChem BioAssay (EPA / NIEHS) are described below.

The source made the active and inactive calls. How the source made its calls: active means hit-call score of the fitted dose curve at least 0.9, where 1 is the maximum; inactive means score below 0.9.

The experiment deals with Transcription factor E2F1 (Homo sapiens) (UniProt Q01094). Put plainly: ATG_E2F_CIS: Attagene CIS-FACTORIAL HepG2 Assay for human E2F Transcription Factor 1 (AID 2282935). As to conditions: HepG2 Attagene cis-reporter, E2F reporter RNA transcripts; actives raise or lower the signal. As for the experimental part: ATG_CIS is a cell-based, multiplexed-readout assay that uses HepG2, a human liver cell line, with measurements taken at 24 hours after chemical dosing in a 24-well plate.ATG_E2F_CIS is one of 52 assay component(s) measured or calculated from the ATG_CIS assay. It is designed to make measurements of mRNA induction, a form of inducible reporter, as detected with fluorescence intensity signals by Reverse transcription polymerase chain reaction (RT-PCR) and Capillary electrophoresis technology.Data from the assay component ATG_E2F_CIS was analyzed into 1 assay endpoint. This assay endpoint, ATG_E2F_CIS, was analyzed with bidirectional fitting relative to DMSO as the negative control and baseline of activity. Using a type of inducible reporter, measures of mRNA for gain or loss-of-signal activity can be used to understand the reporter gene at the transcription factor-level as they relate to the gene E2F1. Furthermore, this assay endpoint can be referred to as a primary readout, because this assay has produced multiple assay endpoints where this one serves a reporter gene function. To generalize the intended target to other relatable targets, this assay endpoint is annotated to the dna binding intended target family, where the subfamily is E2F transcription factor.
Transcription factor E2F1 (Homo sapiens), sequence (Q01094 whole entry, looked up): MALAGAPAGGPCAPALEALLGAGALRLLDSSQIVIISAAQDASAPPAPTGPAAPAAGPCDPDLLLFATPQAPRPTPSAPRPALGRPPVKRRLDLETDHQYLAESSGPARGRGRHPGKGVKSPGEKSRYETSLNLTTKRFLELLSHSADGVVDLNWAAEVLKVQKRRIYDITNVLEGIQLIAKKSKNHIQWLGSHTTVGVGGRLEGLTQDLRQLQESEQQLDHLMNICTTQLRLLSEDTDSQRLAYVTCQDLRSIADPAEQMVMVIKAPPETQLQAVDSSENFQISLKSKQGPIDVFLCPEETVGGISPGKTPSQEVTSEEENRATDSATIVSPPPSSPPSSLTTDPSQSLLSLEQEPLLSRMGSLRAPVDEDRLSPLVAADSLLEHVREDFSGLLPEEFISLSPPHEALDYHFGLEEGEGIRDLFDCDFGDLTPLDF
Human liver HepG2 cells are transiently transfected with multiple reporter transcription units (MRTUs) in 6-well plates using FuGene 6 reagent (Roche; 3 ml FuGene/1 mg DNA). The MRTU constructs are regulated by a cis-regulating element (promoter). […] A major difference between the CIS and TRANS system is that in CIS activities of endogenous TFs are measured, whereas the TRANS assay evaluates changes in activities of exogenous, chimeric NR-Gal4 proteins. […] At the end of 24 hour incubation, total RNA was isolated using TriZol reagent (Invitrogen). The isolated RNA is then reverse-transcribed using oligo(dT) primer and Mo-MLV reverse transcriptase (Invitrogen) with DNAse I (Ambion) treatment for 30 min. The one-tenth of the produced cDNA was amplified by PCR using Taq DNA polymerase (Invitrogen) and two reporter sequence-specific primers. The PCR products were fluorescently labeled by primer extension with 6-arboxyfluorescein (6-FAM) 5'-labeled reporter sequence-specific primer (2 min at 95 C, 20 s at 68 C and 10 min at 72 C) and these products were digested with 5U of HpaI (New England Biolabs) for 2h at 37 C. The fragments were purified using Qiaquick PCR columns (Qiagen), analyzed on an ABI 3130xL genetic analyzer (Applied Biosystems) with peak positions identified by using a set of X-rhodamine (ROX)-labeled MapMarker1000 molecular weight standards (BioVentures). The raw capillary electrophoresis data was processed using Attagraph software (Attagene).
`CC(=O)OCC=Cc1ccccc1`: the call was inactive.
Same read-out and setting: with `COc1ccc(OC)c(OC)c1` the entry was “inactive”; with `CCCCCCCCCCCCSC`, “inactive”.
The same measure, in the same setting: with `CC(C)C(C)(C)C(C)(C)C(C)(C)S` the entry was “inactive”.
On the same count and under the same terms, to `CCC(C(=O)NC(N)=O)c1ccccc1` (stereo not given) belongs “inactive”; to `CC(C)OP(=O)(CP(=O)(OC(C)C)OC(C)C)OC(C)C`, “inactive”; to `CCCCO`, “inactive”.
With `O=S(=O)(O)c1ccc(O)c2ncccc12`, the molecule was called inactive.
The same measure, in the same setting: to `CC(C)CCCCCCCOC(=O)c1ccc(C(=O)OCCCCCCCC(C)C)c(C(=O)OCCCCCCCC(C)C)c1` belongs “inactive”.
The same measure, in the same setting: with `CCCCCCCCCCCCCCCC(=O)O` the entry was “inactive”; with `CC1(C)OC[C@@H]2O[C@@]3(C(=O)O)OC(C)(C)O[C@H]3[C@@H]2O1`, “inactive”; with `CC(=O)OCCC(C)CC(C)(C)C` (stereo not given), “inactive”.
Same read-out and setting: to `C=C(C)C(=O)Nc1ccc(Cl)c(Cl)c1` belongs “inactive”; to `O=C(Nc1ccccc1)c1cc([N+](=O)[O-])ccc1Cl`, “inactive”.
On to `CC(C)C1CCC(O)CC1` (stereo not given), for which the outcome was inactive.
Same read-out and setting: to `N#Cc1nc(Cl)c(Cl)c(Cl)c1Cl` belongs “inactive”.
Same read-out and setting: to `O=C(O)c1snc(Cl)c1Cl` belongs “inactive”.
As for `CCCCCCCCCCN`, the molecule was classed as inactive.
Take `COc1cc(C=O)ccc1OC(=O)C(C)C`: the molecule was classed as inactive.
On the same count and under the same terms, to `NCCNCCN` belongs “inactive”.
The same measure, in the same setting: with `CNC(=O)Oc1ccc2c(c1)[C@]1(C)CCN(C)[C@@H]1N2C` the entry was “inactive”; with `O=C(O)c1cccc(C(F)(F)F)c1`, “inactive”.
One may read the AC50 as the concentration at which the activity in the assay is half-maximal. For `C#C[C@]1(O)CC[C@H]2[C@@H]3CCC4=Cc5oncc5C[C@]4(C)[C@H]3CC[C@@]21C`, the AC50 was 33.4 µM (active).
For the molecule `CC(C=O)Cc1ccc(C(C)C)cc1` (stereo not given), the outcome was inactive.
The same measure, in the same setting: to `c1ccc2sc(SN(C3CCCCC3)C3CCCCC3)nc2c1` belongs “inactive”; to `C=CC(=O)OCCOCCOCC`, “inactive”; to `CCOc1ccccc1OCC`, “inactive”.
On the same count and under the same terms, with `CN1Cc2c(N)cccc2C(c2ccccc2)C1` (stereo not given) the entry was “inactive”.
On the same count and under the same terms, to `C=C(C)[C@@H]1CCC2=CC(=O)C[C@@H](C)[C@]2(C)C1` belongs “inactive”.
As to `C=CC(C)(O)CCC=C(C)CCC=C(C)C` (stereo not given), the result was inactive.
`c1ccc(CCCc2ccccn2)cc1`: the AC50 was 72.7 µM (active).
On to `CC(C)(CO)[N+](=O)[O-]`, for which the result was inactive.
Still for that read-out and setting: with `CNC[C@H](O)c1cccc(O)c1` the entry was “inactive”.
With `CC1CCC2CC1C2(C)C` (stereo not given), the result was inactive.
Turning to `O=C1C(c2[nH]c3ccc(S(=O)(=O)O)cc3c2O)=Nc2ccc(S(=O)(=O)O)cc21`, the outcome was inactive.
On the same count and under the same terms, to `CCCc1c(OCCCOc2ccc(OCC(=O)O)cc2)ccc(C(C)=O)c1O` belongs “inactive”; to `O=Nc1ccc(Nc2ccccc2)cc1`, “inactive”; to `O=CCCc1ccccc1`, “inactive”.
The same measure, in the same setting: to `Clc1ccc(Cl)c(Cl)c1Cl` belongs “inactive”; to `Nc1cc(N)cc(C(=O)O)c1`, “inactive”.
